PubChem BioAssay
Calls of active or inactive are those of the source. Unless noted, the rule behind the calls is not given here.

What was measured:
[1] = HepG2 liver cancer cell viability effects, profiling panel, resazurin fluorescence, 24 h, PK04 Diversity Set (AID 1172); details: higher = more signal
[2] = basal S. cerevisiae growth modulation, no modifier, primary screen, OD600, strain BY4716, 24 h, basal condition (AID 1173); details: OD600, 24 h, higher = more signal, called active from +8 up or from −8 down
[3] = MM1S myeloma cell viability, profiling panel, resazurin fluorescence, basal, 24 h, PK04 Diversity Set (AID 1174); details: higher = more signal, called active from +8 up or from −8 down;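 note: MM1S multiple myeloma cell line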
[4] = target: Dihydroorotate dehydrogenase (quinone), mitochondrial (Plasmodium falciparum (isolate 3D7)) (UniProt Q08210); assay: PfDHODH enzyme inhibitors, primary screen, biochemical, C-terminal His tag, absorbance 600 nm (AID 1175); details: DCIP absorbance 600 nm, higher = more signal, called active from +8 up or from −8 down;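 note: recombinant parasite enzyme with a five histidine tag at its C terminus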
Sequence of Dihydroorotate dehydrogenase (quinone), mitochondrial (Plasmodium falciparum (isolate 3D7)) (Q08210 whole entry, looked up): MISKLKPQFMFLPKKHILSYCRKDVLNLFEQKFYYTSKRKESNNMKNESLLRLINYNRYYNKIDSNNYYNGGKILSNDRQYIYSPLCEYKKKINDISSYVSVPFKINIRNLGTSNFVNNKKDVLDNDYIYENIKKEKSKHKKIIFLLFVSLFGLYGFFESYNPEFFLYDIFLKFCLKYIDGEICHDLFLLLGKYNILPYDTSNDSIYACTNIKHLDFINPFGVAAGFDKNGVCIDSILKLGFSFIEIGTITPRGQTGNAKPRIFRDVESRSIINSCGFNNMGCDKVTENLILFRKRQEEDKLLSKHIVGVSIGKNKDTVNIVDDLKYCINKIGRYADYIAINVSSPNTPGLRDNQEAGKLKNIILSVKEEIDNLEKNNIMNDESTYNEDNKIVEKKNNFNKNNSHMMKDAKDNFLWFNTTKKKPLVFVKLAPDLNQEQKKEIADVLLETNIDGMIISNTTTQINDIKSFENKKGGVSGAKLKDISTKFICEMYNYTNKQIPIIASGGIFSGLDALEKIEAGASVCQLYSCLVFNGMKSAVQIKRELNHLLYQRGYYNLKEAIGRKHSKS

[5] = P. aeruginosa biofilm formation inhibitors, primary screen, strain PAO1, LB-PBS medium, absorbance 600 nm (AID 1176); details: P. aeruginosa PAO1 growth/biofilm, A600, 12 h; higher = more signal
[6] = S. cerevisiae RM11-1a growth modifiers, primary screen, strain RM11-1a, OD600, basal, 24 h (AID 1177); details: OD600, 24 h, higher = more signal, called active from +8 up or from −8 down;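 note: cultures grown under basal conditions with no added stressor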
[7] = E. coli acrAB mutant growth effects, primary screen, E. coli filamentation inducers, strain DRC39, OD650, 24 h (AID 1178); details: higher = more signal, called active from +8 up or from −8 down;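 note: growth measured as culture turbidity by optical density at 650 nm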
[8] = E. coli acrAB mutant growth effects, primary screen, E. coli filamentation inducers, strain DRC39, OD650, 48 h (AID 1179);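 note: screen aims at cell division blockers that make cells filament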; details: E. coli DRC39 delta-acrAB growth, higher = more signal, called active from +8 up or from −8 down
[9] = RPMI8226 myeloma cell viability, profiling panel, resazurin fluorescence, basal, 24 h, PK04 Diversity Set (AID 1180); details: higher = more signal;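 note: RPMI8826 multiple myeloma cell line at 5000 cells per well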
[10] = target: E3 ubiquitin-protein ligase XIAP (Homo sapiens) (UniProt P98170); assay: XIAP binders, primary screen, biophysical, small-molecule microarray, fluorescence 635 nm (AID 1181); details: small-molecule microarray binding, higher = more signal;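 note: score merges 667 nm emission and signal to noise over triplicate slides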
Sequence of E3 ubiquitin-protein ligase XIAP (Homo sapiens) (P98170 whole entry, looked up): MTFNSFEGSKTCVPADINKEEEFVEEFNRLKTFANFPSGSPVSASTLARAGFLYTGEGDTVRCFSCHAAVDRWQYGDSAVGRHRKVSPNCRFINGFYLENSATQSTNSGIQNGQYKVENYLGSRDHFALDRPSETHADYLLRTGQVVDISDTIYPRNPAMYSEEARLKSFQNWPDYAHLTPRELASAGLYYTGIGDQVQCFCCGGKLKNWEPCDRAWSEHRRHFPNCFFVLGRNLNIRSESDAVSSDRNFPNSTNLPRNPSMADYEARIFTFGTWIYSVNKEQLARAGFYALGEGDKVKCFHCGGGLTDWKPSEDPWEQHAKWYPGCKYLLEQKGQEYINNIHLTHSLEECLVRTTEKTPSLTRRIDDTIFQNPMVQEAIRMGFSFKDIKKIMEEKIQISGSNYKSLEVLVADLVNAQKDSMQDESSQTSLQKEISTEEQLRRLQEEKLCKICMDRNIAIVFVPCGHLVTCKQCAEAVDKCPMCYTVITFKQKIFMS

[11] = system: XIP peptide (Xip251-270) binding; assay: small-molecule binders of XIP peptide, primary screen, biochemical, small-molecule microarray, fluorescence 635/667 nm, 0.1 µg/mL protein (AID 1182); details: fluorescent protein binding, 635 nm, higher = more signal, called active from +8 up or from −8 down
XIP peptide (Xip251-270) = assay: small-molecule binders of XIP peptide, primary screen, biochemical, small-molecule microarray, fluorescence 635/667 nm, 0.5 µg/mL protein (AID 1183); details: small-molecule microarray binding, fluorescence 635 nm; higher = more signal
[12] = Plasmodium falciparum growth inhibition, primary screen, strain 3D7, DAPI fluorescence, 100 nL (AID 1184);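 note: parasites grown inside human red blood cells in medium with human serum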; details: P. falciparum 3D7 growth, 3 d, higher = more signal
[13] = target: Homeobox protein Hox-A13 (Mus musculus) (UniProt Q62424); assay: inhibitors of HoxA13-DNA binding, primary screen, biochemical, fluorescence polarization, labeled oligonucleotide (AID 1185); details: 15 min, higher = more signal, called active from +8 up or from −8 down
Sequence of Homeobox protein Hox-A13 (Mus musculus) (Q62424 whole entry, looked up): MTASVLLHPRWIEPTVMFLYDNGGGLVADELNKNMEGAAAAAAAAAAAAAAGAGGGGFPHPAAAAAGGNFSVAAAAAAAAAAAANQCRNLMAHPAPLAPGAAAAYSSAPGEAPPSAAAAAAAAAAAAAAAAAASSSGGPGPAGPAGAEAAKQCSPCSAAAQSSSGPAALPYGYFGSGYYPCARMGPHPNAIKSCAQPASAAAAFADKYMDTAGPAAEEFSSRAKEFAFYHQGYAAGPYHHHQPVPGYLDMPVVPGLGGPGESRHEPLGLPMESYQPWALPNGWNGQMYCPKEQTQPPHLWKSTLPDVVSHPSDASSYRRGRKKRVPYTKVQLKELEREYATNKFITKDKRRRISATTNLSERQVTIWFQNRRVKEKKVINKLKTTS

[14] = inhibitors of hydroxyurea-induced Chk1 phosphorylation, primary screen, imaging, HeLa, phospho-Chk1 antibody, percent positive cells (AID 1186); details: hydroxyurea-induced phospho-Chk1 immunofluorescence imaging, higher = more signal
[15] = inhibitors of hydroxyurea-induced Chk1 phosphorylation, primary screen, imaging, HeLa, phospho-Chk1 nuclear intensity (AID 1187); details: hydroxyurea-induced phospho-Chk1 immunofluorescence imaging, higher = more signal

| Compound | z-score [1] | z-score [2] | z-score [3] | composite z-score [4] | z-score [5] | z-score [6] | z-score [7] | z-score [8] | z-score [9] | composite z-score [10] | composite z-score [11] | composite z-score (XIP peptide (Xip251-270)) | z-score [12] | z-score [13] | z-score [14] | z-score [15] |
| --- | --- | --- | --- | --- | --- | --- | --- | --- | --- | --- | --- | --- | --- | --- | --- | --- |
| COc1cc(COC(C)=O)ccc1OC(C)=O | 0.858 | -0.715 (inactive) | 0.101 (inactive) | -0.942 (inactive) | 0.317 (inactive) | -1.35 (inactive) | 1.17 (inactive) | 0.871 (inactive) | 0.614 | -0.269 | -0.603 (inactive) | 0.213 | 0.287 | 0.579 (inactive) | -1.08 (inactive) | -1.53 (inactive) |
| O=C(CS)NCCCCCCNC(=O)[C@@H]1C[C@@H]2C(=O)N[C@@H](Cc3ccccc3)C(=O)N2[C@@H]1c1cccc(OCCO)c1 | 0.531 | 0.49 (inactive) | -0.137 (inactive) | -0.0547 (inactive) | 0.255 (inactive) | 0.0598 (inactive) | 0.051 (inactive) | 0.0288 (inactive) | -0.549 | 0.0264 | 0.644 (inactive) | 0.763 | 1.17 | -2.64 (inactive) | 0.835 (inactive) | 1.17 (inactive) |
| [N-]=[N+]=Nc1ccccc1[C@H]1OC(c2ccc(OCCCO)cc2)=N[C@@]1(CCS(=O)(=O)c1ccccc1)C(N)=O | -0.183 | -1.06 (inactive) | 0.952 (inactive) | 0.22 (inactive) | 0.897 (inactive) | -0.167 (inactive) | 0.981 (inactive) | -0.319 (inactive) | 0.187 | 0.291 | 1.21 (inactive) | 0.941 | -1.42 | -4.72 (inactive) | -0.23 (inactive) | 0.052 (inactive) |
| CCCCCN1CC=CC23O[C@@H]4C=CCCOC(=O)C4[C@H]2C(=O)N(CCCCCO)[C@@H]3C1=O (some centres undefined) | 0.476 | 0.388 (inactive) | 0.66 (inactive) | -0.185 (inactive) | -0.304 (inactive) | 0.467 (inactive) | 0.685 (inactive) | 0.67 (inactive) | 0.802 | 0.263 | 0.382 (inactive) | -0.0494 | 0.798 | -4.21 (inactive) | 0.251 (inactive) | 0.408 (inactive) |
| C=CCOC(=O)[C@H]1[C@@H]2C(=O)O[C@@H](c3ccccc3)[C@@H](c3ccccc3)N2[C@@H](c2ccc(OCCOC(=O)[C@H]3C[C@H]4C(=O)N[C@@H](CCCC[N+](C)(C)C)C(=O)N4[C@H]3c3ccc(O)cc3)cc2)[C@]12C(=O)Nc1ccc(I)cc12 | -0.427 | -0.154 (inactive) | -0.13 (inactive) | -0.24 (inactive) | -0.379 (inactive) | 0.0102 (inactive) | -0.873 (inactive) | -0.473 (inactive) | -0.078 | 2.28 | 1.7 (inactive) | 0.848 | 0.615 | -2.52 (inactive) | -0.324 (inactive) | -0.62 (inactive) |
| O=C1C2C=CC(C(O)c3cccc4ccccc34)N(Nc3ccccc3F)C2C(=O)N1c1ccccc1 (centres undefined) | 0.0332 | -0.103 (inactive) | -0.186 (inactive) | -0.629 (inactive) | 1.11 (inactive) | 0.0054 (inactive) | -0.844 (inactive) | -0.204 (inactive) | 0.0889 | 0.321 | 1.09 (inactive) | 0.871 | 0.71 | -3.52 (inactive) | 0.228 (inactive) | 0.807 (inactive) |
| C=C(CCCC)/C(=C/C[C@@H](OC(C)=O)c1ccc(OCCO)cc1)c1cnc2ccccc2c1 | 0.54 | -0.845 (inactive) | -0.267 (inactive) | -4.4 (inactive) | 0.825 (inactive) | -0.81 (inactive) | 1.85 (inactive) | 1.49 (inactive) | 0.445 | -0.0228 | 0.591 (inactive) | 0.751 | -3 | -3.65 (inactive) | -0.66 (inactive) | -0.0832 (inactive) |
| [N-]=[N+]=NCc1ccccc1C[C@]1(C(=O)N2CCCCC2)N=C(c2ccc(OCCCO)cc2)O[C@H]1c1ccccc1N=[N+]=[N-] | 0.297 | 0.264 (inactive) | -2.36 (inactive) | 0.168 (inactive) | 0.426 (inactive) | 0.875 (inactive) | 0.173 (inactive) | -0.446 (inactive) | -2.4 | -0.332 | 0.113 (inactive) | 0.694 | -1.95 | 0.766 (inactive) | -0.273 (inactive) | -0.448 (inactive) |
| COCCOC(=O)N1C(=O)[C@@]2(c3cc(C#CCC(C(=O)OC)C(=O)OC)ccc31)[C@H](C(=O)N1CCN(c3ncccn3)CC1)[C@H]1C(=O)O[C@H](c3ccccc3)[C@H](c3ccccc3)N1[C@@H]2c1ccccc1OCCO | -0.354 | 1.51 (inactive) | -0.0626 (inactive) | -1.42 (inactive) | 3.78 (inactive) | 2.75 (inactive) | 0.284 (inactive) | 0.0336 (inactive) | -0.5 | -0.0749 | 0.171 (inactive) | 0.679 | -2.03 | -0.504 (inactive) | 0.0845 (inactive) | 0.176 (inactive) |
